D1 antagonist = blocks dopamine activation of the human D1 receptor. AID 504652. actives 3.2% (n = 360,000). P21728. HEK293 TREx D1 cells, calcium flux, dopamine EC80; stronger effect = lower value. activity change, negative = inhibition, % at 10 µM; in the data active = activity change below about -30%; note: % is set by controls: 0 for no effect and ±100 for the full control effect
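Tetracycline-induced HEK293 T-REx cells with force-coupled D1 receptor were loaded with a no-wash calcium dye. Compound was added after a 10 s baseline and read kinetically for 180 s; EC80 dopamine was then added and calcium flux followed another 180 s.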
D1 ag = agonists of human D1 dopamine receptor. HEK293 T-REx D1 cells, calcium flux, agonist mode. actives 1% (n = 360,000). activation, % at 2 µM; note: 0% is about no effect
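Inducible HEK293 T-REx D1 cells, force-coupled to calcium signalling, were plated at 4000 cells/well with tetracycline and held overnight at 30 C. After no-wash calcium dye loading, compound-evoked calcium rise over 180 s flagged agonists.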
TRHR ag = TRH receptor (human) agonism. actives 0.18% (n = 360,000). activation, % at 2 µM. TRHR cells, calcium flux fluo-8, FDSS agonist mode. AID 493084; note: 0% is about no effect
Target sequence (P34981 whole entry, looked up): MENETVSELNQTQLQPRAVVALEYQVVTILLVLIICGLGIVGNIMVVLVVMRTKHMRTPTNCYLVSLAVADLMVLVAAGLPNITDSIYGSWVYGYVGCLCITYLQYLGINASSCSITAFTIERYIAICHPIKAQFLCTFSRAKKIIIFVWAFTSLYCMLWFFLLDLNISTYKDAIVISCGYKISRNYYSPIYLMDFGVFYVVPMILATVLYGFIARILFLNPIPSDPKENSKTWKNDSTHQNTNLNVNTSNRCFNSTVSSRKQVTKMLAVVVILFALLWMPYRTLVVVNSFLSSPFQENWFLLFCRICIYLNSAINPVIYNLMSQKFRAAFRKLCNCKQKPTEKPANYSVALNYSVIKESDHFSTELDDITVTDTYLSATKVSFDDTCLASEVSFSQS
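In this calcium-flux screen, cells bearing human TRHR are dye-loaded with fluo-8, baselined for 10 cycles, then exposed to library compounds; positive kinetic calcium responses during the agonist phase mark hits, with TRH as control.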
D1 potentiator = potentiators of human D1 dopamine receptor | HEK293 TREx D1 cells, calcium flux, dopamine EC20 potentiation | P21728 | actives 0.036% (n = 360,000) | AID 504651 | potentiation, % at 10 µM; in the data active = potentiation above about 30%; note: 0% is about no effect
TRHR enhancer = allosterically enhances the human TRH receptor. P34981. TRHR cells, fluo-8 calcium fluorescence, EC20 TRH enhancement. enhancement, % at 2 µM. actives 0.66% (n = 360,000). AID 493056; in the data active = enhancement above about 30%; note: 0% is about no effect
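Enhancer read-out: after compound pinning and an initial kinetic agonist-mode read, an EC20 of TRH (10 nM final) was injected and fluo-8 calcium signal (Ex 480/Em 530) followed at 1 s/cycle for 100 cycles in TRHR-expressing cells.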
Active calls of the source: *; . = no result shown. Most compounds without a hit are left out; they make up all but 4.7% or so of the library. Cut-off read from the data, not from the text of the source, unless noted: active = activation above about 30%; inactive = the rest.

SMILES | D1 antagonist | D1 ag | TRHR ag | D1 potentiator | TRHR enhancer
c1ccc(Cc2nnc3sc(-c4ccncc4)nn23)cc1 | -33* | 2 | 0 | 3 | 6
COc1ccc(NC(=O)CSc2nnnn2-c2ccc(OC)cc2)cc1 | -80* | -3 | 0 | 4 | 6
CCCCOc1ccccc1C1CC(=O)NC2=C1C(=O)CCC2 (stereo unspecified) | -48* | 15 | 5 | -5 | 11
Cc1c(NC(=O)c2sc3ccccc3c2Cl)cccc1-c1nc2ccccc2o1 | 2 | -1 | 0 | 2 | 4
COc1cc2c(cc1OC)CN(C(=O)/C=C/c1ccc(F)cc1)CC2 | 5 | 1 | -2 | -2 | -1
COc1cc(C2CC(=O)Oc3c(C(CCN4CCN(c5ccccc5)CC4)c4ccc(N(C)C)cc4)c(OC)cc(OC)c32)cc(OC)c1OC (stereo unspecified) | -38* | 3 | 0 | -1 | 11
CCOc1ccc(NC(=O)c2ccc(F)c(S(=O)(=O)NCc3ccc4c(c3)OCO4)c2)cc1 | -34* | 4 | -1 | 0 | 0
Cc1cc2c(c(=O)n1CCc1ccccc1)C(C(C)C)C(C#N)=C(N)O2 (stereo unspecified) | -32* | 3 | -2 | -12 | 3
CCc1ccc2oc(C(=O)Nc3cccc(C(F)(F)F)c3)cc(=O)c2c1 | -16 | 3 | 0 | 1 | 45*
Cc1ccc(CSC2=Nc3ccccc3C3=NC(CC(=O)NCc4cccs4)C(=O)N23)c(C)c1 (stereo unspecified) | 10 | 1 | 0 | 0 | 1
Cc1ccc(C)c(N2CCN(C(=O)c3cnn(-c4ccccc4Cl)c3C3CCN(C(=O)OC(C)(C)C)CC3)CC2)c1 | 0 | 1 | 0 | -4 | -7
O=C(CSc1nnc(-c2ccccn2)n1Cc1ccco1)c1ccc(-c2ccccc2)cc1 | -90* | 2 | 0 | -6 | -3
CCCCCCCC(O)CC(CC1CCCCC1)C(=O)NN (stereo unspecified) | 12 | 2 | 0 | -6 | 33*
COC(=O)c1ccc(/C=C(\C#N)c2nc3ccccc3s2)cc1 | 26 | 56* | 15 | 2 | 3
N#Cc1ccc2[nH]c(CO)c(-c3ccccc3)c2c1 | -40* | 5 | 0 | -16 | -1
Cc1cc(OCC(=O)N2CCN(c3ccccc3)CC2)c2c(C)cc(=O)oc2c1 | 13 | 1 | 0 | 1 | -2
CCCCN(CCCNC(=O)C1CCN(S(=O)(=O)N2CCOCC2)CC1)c1ccccc1 | -35* | 3 | -1 | -4 | -4
O=C(COC(=O)CSc1cc(Cl)ccc1Cl)Nc1ncc(C(F)(F)F)cc1Cl | -32* | 7 | 1 | 7 | -3
CCOC(=O)C1(Cc2ccc(OC)cc2)CCN(S(C)(=O)=O)CC1 | -15 | 3 | 0 | -8 | -4
CC(=O)Nc1ccc(NC(=O)C2CCN(c3c(NC(C)=O)c(C)nn3-c3ccccc3)CC2)cc1 | -36* | 3 | 0 | -1 | -3
CSc1ccc(CCNC(=O)c2ccc(-c3nc(COc4ccc(C)cc4)c(C)o3)cc2)cc1 | 2 | 3 | 0 | 0 | -1
CN1CCN2c3ccccc3Cc3ccccc3C2C1 (stereo unspecified) | -12 | -1 | 0 | -6 | -3
CC(C)OC(=O)c1c2c(n3ccccc13)C(=O)c1ccccc1C2=O | 15 | 254* | 75* | -8 | 2
CCc1nc2cccnc2n1-c1ccc(CC(=O)Nc2ccc(C)cc2)cc1 | 4 | 0 | -1 | -4 | 0
O=C(NCc1cccc(F)c1)c1ccc(CN2CC(=O)N3CCCCC3C2=O)cc1 (stereo unspecified) | -17 | 0 | 1 | -2 | -1
SMILES | D1 antagonist | D1 ag | TRHR ag | D1 potentiator | TRHR enhancer
COc1ccc(-c2nc3ccccc3n3c(-c4ccccc4)c4c(=O)n(C)c(=O)n(C)c4c23)cc1 | 6 | -1 | -1 | -3 | 6
COc1cccc(-n2c(=O)c3c(C)c(C(=O)N(C)C)sc3n(Cc3ccc(F)cc3Cl)c2=O)c1 | -31* | 1 | 0 | 3 | -11
COc1ccc(Nc2nc(-c3sc(N)nc3C)cs2)cc1 | -1 | 3 | 1 | -6 | 2
Cc1occc1C(=O)Nc1nnc(C(F)(F)F)s1 | -30* | 9 | 2 | 1 | -10
CC(=O)Nc1ccc(-c2ccccc2)s1 | 4 | 3 | -1 | -3 | -1
COc1ccc(CN2CCC(=O)N([C@H](CO)CC(C)C)CC2)cc1OC | -7 | -1 | 1 | -4 | -14
COc1ccc(OC)c(NC(=S)N2CCCC2)c1 | 2 | 1 | 0 | -3 | 9
O=C(NCc1ccccn1)c1ccc2c(=O)n(CCc3ccccc3)c(=O)[nH]c2c1 | -54* | 9 | 0 | -10 | -5
CCC(C)(C)C1CCc2c(sc(NC(=O)C3c4ccccc4Oc4ccccc43)c2C(N)=O)C1 (stereo unspecified) | -1 | 3 | -1 | -5 | 43*
NC(=O)c1c(NC(=O)C2CCCO2)sc2c1CCCC2 (stereo unspecified) | -15 | 0 | 1 | -6 | 10
O=C(N/N=C/C(c1ccccc1)c1ccccc1)c1ccccc1F | -4 | 5 | -1 | -1 | -7
Cc1ccc2onc(CC(=O)Nc3cccc(C(F)(F)F)c3)c2c1 | -75* | 0 | 1 | -6 | -19
Cc1c(C(=O)NCCSCc2ccccc2Cl)cccc1[N+](=O)[O-] | -14 | 5 | 0 | -3 | 2
CCOC(=O)c1ccc(NC(=O)COc2ccccc2CNC2CCCC2)cc1 | -36* | 25 | 2 | -7 | 2
N#C/C(=C\c1cc(Br)c(O)c(Br)c1)c1nc2ccccc2c(=O)[nH]1 | 13 | 171* | 78* | 12 | 20
Cc1ccc(O)c(NC(=O)c2cc([N+](=O)[O-])ccc2Cl)c1 | -30* | 8 | -2 | -4 | 9
CSc1nc(C)c(Oc2ccccc2)c(=O)n1C | -71* | -4 | -1 | -12 | 0
COc1cc2cc(C(=O)N3CCc4ccccc4C3)[nH]c2cc1OC | -33* | -1 | -1 | -7 | 1
O=C(c1cccn1-c1nnc(N2CCCC2)s1)N1CCN(c2ccccc2)CC1 | -1 | 1 | 0 | -4 | 3
Cc1cc(SCC(=O)Nc2nsc(-c3ccc(C(C)(C)C)cc3)n2)nc2ccccc12 | 9 | 5 | 0 | 4 | 20
COc1cccc2c1C(=O)c1ccc3ccccc3c1C2=O | -35* | 1 | 0 | -2 | 1
COc1cc(NC(=O)Cc2cccs2)c(C(=O)O)cc1OC | -32* | 2 | 0 | -3 | -4
FC(F)(F)c1cccnc1Oc1ccc(C2=NCCS2)cc1 | -6 | 37* | 8 | -2 | -1
COC(=O)C1=C(C)N(Cc2ccccc2)C(=O)N[C@H]1c1ccccc1 | -6 | 100* | 0 | -6 | 7
